A selection: hits, their analogues and other compounds. The true share with any hit is near 19%.
TDP1 cell CPT: growth inhibition of DT40 Tdp1-/-;hTDP1 cells with camptothecin (screen for TDP1 inhibitors). Potency, µM (highest dose often 46.2 µM), inactives show top-dose activity change, negative = growth inhibition, hits mostly inhibitors. chicken DT40 Tdp1-/-;hTDP1 cells + 20 nM CPT, ATP luminescence, 48 h. 12% of 420,000 active; further: nearly all actives have a fitted effect of over 55% in size
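Cell growth measured by CellTiter-Glo luminescence after a minimum 48 h, 37 C compound exposure with 20 nM CPT in Tdp1-knockout DT40 cells stably expressing hTDP1, seeded 400/well; qHTS titration format.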
KB-3-1 tox: kills parental KB-3-1 adenocarcinoma cells; KB-3-1 viability, CellTiter-Glo ATP luminescence, 72 h; Potency, µM (titrated, usually from 46.1 µM), hits mostly cytotoxic; 1.4% of 400,000 active; AID 1347075; further: nearly all actives have a fitted effect of over 60% in size
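Luminescent ATP read-out (CellTiter-Glo) measures survival of drug-naive KB-3-1 cells after 72 h compound exposure at 37 °C. Titration series was screened from lowest to highest concentration, with DMSO vehicle plates as background controls.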
TDP1 cell noCPT: qHTS for Inhibitors of human tyrosyl-DNA phosphodiesterase 1 (TDP1): qHTS in cells in absence of CPT; DT40 Tdp1-/- hTDP1 cells, no CPT, ATP luminescence, 48 h; Potency, µM (highest dose often 46.2 µM), for the others: at the top dose activity change, negative = growth inhibition, actives largely listed as inhibitors; 15% of 420,000 active; AID 686978, 2013; further: nearly all actives have a fitted effect of over 55% in size
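Seeded 400 DT40-hTDP1 cells/well (vehicle DMSO, no 20 nM CPT); pinned compounds; ≥48 hr at 37 °C; CellTiter-Glo luminescence as viability measure.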
HT1080 IDH1KD tx: kills HT-1080 cells with IDH1 knockdown | HT-1080 IDH1 knockdown viability, ATP luminescence, 48 h | Potency, µM (series often up to 46.1 µM), for the others: at the highest dose activity, negative = toxicity, actives largely listed as cytotoxic | 2% of 360,000 active | AID 686971;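 further: 0% = DMSO wells and -100% = cell-free medium wells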
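In this qHTS, HT-1080 cells depleted of IDH1 are exposed for 48 h at 37 °C to compound titrations. Toxicity is scored from CellTiter-Glo luminescence, with DMSO as full viability and medium alone as none.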
HT1080-NT tox: kills 2HG-producing HT-1080-NT fibrosarcoma cells; Potency, µM (highest dose often 46.1 µM), for the others: at the highest dose activity, negative = less viability, hits mostly cytotoxic; AID 686970; HT-1080-NT fibrosarcoma viability, CellTiter-Glo ATP luminescence, 48 h; 1.6% of 360,000 active;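 further: NT is the 2HG producing partner of a matched IDH1 knockdown line; 0% = DMSO-treated cells and -100% = media-only wells without cells; nearly all actives have a fitted effect of over 55% in size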
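750 cells/well, RPMI + 5% FBS; 2 h settle, compound pin-transfer, 48 h at 37 degrees C. CellTiter-Glo 10 min RT, luminescence. Normalized to DMSO and media-only wells.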
KB-V1 MDR tox: kills drug-selected multidrug resistant KB-V1 cells; KB-V1 MDR cells viability, CellTiter-Glo, 72 h; Potency, µM (doses to about 46.1 µM), actives largely listed as cytotoxic; 3.4% of 400,000 active; AID 1347076; further: nearly all actives have a fitted effect of over 60% in size
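Cytotoxicity via CellTiter-Glo luminescence after 72 h compound exposure at 37 degrees C. Cells: drug-selected KB-V1 line, DMEM phenol-red free plus 10% FBS. Compounds tested at multiple concentrations; normalized data fitted to concentration-effect curves.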
An asterisk follows results filed as active. The call rests on the fitted dose curve; in most records, active means well fitted curve in the direction sought with a large enough effect; inconclusive means small, poorly fitted or top-dose-only effect, or another doubt; inactive means no such curve, though single readings can be large; an effect the other way counts as inactive or inconclusive. Unless noted, on the % scale 0 is the no-effect control and ±100 the full control effect; potency means the concentration at half of the fitted maximal effect.

Screening CC(C)C[C@H]1CN(CCCC[C@@H]2CNC(=O)C(=O)N2Cc2ccccc2)C(=O)C(=O)N1Cc1ccccc1 returned TDP1 cell CPT 2%, KB-3-1 tox inactive, TDP1 cell noCPT -8%, HT1080 IDH1KD tx 19%, HT1080-NT tox 17% and KB-V1 MDR tox inactive.
O=C(Nc1ccc(NC(=O)c2cccnc2)cc1)c1ccccc1 was read as TDP1 cell CPT 2%, KB-3-1 tox inactive, TDP1 cell noCPT -8%, HT1080 IDH1KD tx 20%, HT1080-NT tox 14% and KB-V1 MDR tox inactive.
For Cc1cccc(C)c1NC(=O)C1CCCN(S(=O)(=O)c2c(C)noc2/C=C/N(C)C)C1 (centres undefined) the results were TDP1 cell CPT 16µM*, KB-3-1 tox inconclusive, TDP1 cell noCPT inconclusive and KB-V1 MDR tox inactive.
CCCn1c(N2CCN(CC(=O)c3c(C)n(C)c4ccccc34)CC2)nc2c1c(=O)[nH]c(=O)n2C was read as TDP1 cell CPT inconclusive, KB-3-1 tox inconclusive, TDP1 cell noCPT 18µM*, HT1080 IDH1KD tx -20%, HT1080-NT tox -23% and KB-V1 MDR tox inconclusive.
For CC(C)N(Cc1ccccc1)C(=O)COC(=O)C1CCN(c2ccc(C(F)(F)F)cn2)CC1 the results were TDP1 cell CPT 16µM*, KB-3-1 tox inactive, TDP1 cell noCPT 18µM*, HT1080 IDH1KD tx -17%, HT1080-NT tox -5% and KB-V1 MDR tox inconclusive.
OC(c1ccc2c(c1)OCO2)c1ncc(-c2cccc(C(F)(F)F)c2)[nH]1 (centres undefined) was read as TDP1 cell CPT -35%, KB-3-1 tox inactive, TDP1 cell noCPT 8.2µM*, HT1080 IDH1KD tx -15%, HT1080-NT tox -23% and KB-V1 MDR tox inactive.
Cc1cccc(NC(=O)c2ccc3nccnc3c2)n1 was read as TDP1 cell CPT inconclusive, KB-3-1 tox inactive, TDP1 cell noCPT -25%, HT1080 IDH1KD tx 0%, HT1080-NT tox 23% and KB-V1 MDR tox inactive.
For Cn1c(SCC(=O)Nc2cccc(F)c2)nc2c(c1=O)SCC2 the results were TDP1 cell CPT 15µM*, TDP1 cell noCPT 18µM*, HT1080 IDH1KD tx -4% and HT1080-NT tox -8%.
`CC(=O)c1cccc(NS(=O)(=O)c2ccc3c(c2)N(C(C)=O)CCO3)c1` gave TDP1 cell CPT inconclusive, KB-3-1 tox inconclusive, TDP1 cell noCPT 21µM*, HT1080 IDH1KD tx -17%, HT1080-NT tox inconclusive and KB-V1 MDR tox inactive.
`Cc1nc(Cl)sc1C(=O)Nc1cccc(Cl)c1` gave TDP1 cell CPT -20%, KB-3-1 tox inactive, TDP1 cell noCPT -1%, HT1080 IDH1KD tx 0%, HT1080-NT tox 3% and KB-V1 MDR tox inactive.
For O=CNc1cc(-c2ccoc2)cn2c(-c3ccc(F)cc3)cnc12 the results were TDP1 cell CPT 13µM*, KB-3-1 tox inactive, TDP1 cell noCPT 23µM*, HT1080 IDH1KD tx inconclusive, HT1080-NT tox -21% and KB-V1 MDR tox inconclusive.
`COc1cccc(NC(=O)CSc2nc3ccccc3nc2N2CCCC2)c1` gave TDP1 cell CPT inconclusive, KB-3-1 tox inconclusive, TDP1 cell noCPT inconclusive, HT1080 IDH1KD tx inconclusive, HT1080-NT tox -28% and KB-V1 MDR tox inactive.
Screening COc1cc(/C=C2\CCn3c2nc2cc(C(=O)O)ccc2c3=O)ccc1OC(F)F returned TDP1 cell CPT inconclusive, KB-3-1 tox inactive, TDP1 cell noCPT -39%, HT1080 IDH1KD tx 0%, HT1080-NT tox 26% and KB-V1 MDR tox inactive.
C=CCC1(CC=C)CCCN1C(=O)c1cc(COc2ccc(C)nc2)on1 was read as TDP1 cell CPT 2.6µM*, KB-3-1 tox inconclusive, TDP1 cell noCPT 0.92µM*, HT1080 IDH1KD tx 2.9µM*, HT1080-NT tox 21µM* and KB-V1 MDR tox inactive.
For Cc1cc(SCC(=O)c2cccs2)n2nc(C)c(-c3ccc(Cl)cc3)c2n1 the results were TDP1 cell CPT 16µM*, KB-3-1 tox inactive, TDP1 cell noCPT inconclusive, HT1080 IDH1KD tx -12%, HT1080-NT tox -17% and KB-V1 MDR tox inconclusive.
For C/C(=N\NC(=O)c1cccc([N+](=O)[O-])c1)c1cccc(NC(=O)C2CC2)c1 the results were TDP1 cell CPT -30%, KB-3-1 tox inactive, TDP1 cell noCPT inconclusive, HT1080 IDH1KD tx inconclusive, HT1080-NT tox inconclusive and KB-V1 MDR tox inactive.
`CC1=C(c2ccc(C)c(C)c2)S(=O)(=O)N=C1N1CCC(C(=O)N2CCC(C(N)=O)CC2)CC1` gave TDP1 cell CPT 3%, KB-3-1 tox inactive, TDP1 cell noCPT 7% and KB-V1 MDR tox inactive.
`CCCCC(=O)NC(=S)Nc1ccccc1N1CCCCC1` gave TDP1 cell CPT -13%, KB-3-1 tox inactive, TDP1 cell noCPT inconclusive, HT1080 IDH1KD tx 9%, HT1080-NT tox 9% and KB-V1 MDR tox inactive.
`Cc1nc2ccccc2nc(=O)c1NNc1ccccc1` gave TDP1 cell CPT -30%, KB-3-1 tox inactive, TDP1 cell noCPT inconclusive, HT1080 IDH1KD tx -12%, HT1080-NT tox -4% and KB-V1 MDR tox inactive.
CC(C)Oc1ccc(C(=O)Nc2nc3c(s2)CC(C(C)(C)C)CC3)cc1 (centres undefined) was read as TDP1 cell CPT 16µM*, KB-3-1 tox inactive, TDP1 cell noCPT 13µM* and KB-V1 MDR tox inactive.
For COc1cc(OC)c(NC(=O)N2CCc3c([nH]c4ccccc34)C2c2ccccc2F)cc1Cl (centres undefined) the results were TDP1 cell CPT 18µM*, KB-3-1 tox inactive, TDP1 cell noCPT 23µM* and KB-V1 MDR tox inactive.
Screening COc1cc(NC(=O)c2cccnc2)ccc1NC(=O)c1ccccc1Cl returned TDP1 cell CPT 5%, KB-3-1 tox inactive, TDP1 cell noCPT inconclusive, HT1080 IDH1KD tx 0%, HT1080-NT tox 13% and KB-V1 MDR tox inactive.
Screening CCOC(=O)N1CCN(c2cc(=O)n(-c3cccc(Br)c3)c(=O)[nH]2)CC1 returned TDP1 cell CPT -12%, KB-3-1 tox inactive, TDP1 cell noCPT -13%, HT1080 IDH1KD tx -1%, HT1080-NT tox 12% and KB-V1 MDR tox inactive.
`COc1ccc(NC(=O)C2CC3CCC2C3)c(OC)c1` (centres undefined) gave TDP1 cell CPT -3%, KB-3-1 tox inactive, TDP1 cell noCPT 3%, HT1080 IDH1KD tx -5%, HT1080-NT tox 0% and KB-V1 MDR tox inactive.
Cc1ccnc2ccc(F)cc12 was read as TDP1 cell CPT 1%, KB-3-1 tox inactive, TDP1 cell noCPT -2% and KB-V1 MDR tox inactive.
